# Test results published in PubChem BioAssay (NCATS).
# Results filed as inconclusive are left out. Active and inactive are the calls of the source. The call rests on the fitted dose curve; in most records, active means well fitted cell-killing curve with a large enough effect; inconclusive means small, poorly fitted or top-dose-only effect, or effect the other way; inactive means no such curve, though single readings can be large or run the other way.
# Test: Quantitative High-Throughput drug screen in 47 multiple myeloma cell lines against the NCATS MIPE library collection: Karpas417_ECACC cell viability assay (AID 1918961)
# Details: Karpas417 myeloma viability, CellTiter-Glo ATP luminescence, 48 h; viability (% of DMSO): at 45.8 µM (top of the series) unless noted
# From the text: PI: Beverly A. Mock Ph.D.
# Laboratory of Cancer Biology and Genetics,
# Center for Cancer Research, National Cancer Institute,
# National Institute of Health, Bethesda, Maryland
# Drug resistance and disease progression are common in multiple myeloma (MM) patients, underscoring the need for new therapeutic combinations. […] We hypothesized that effective combinations would reduce MYC expression and enhance p16 activity. […] These preclinical data identify potentially useful drug combinations for evaluation in drug-resistant MM and reveal potential mechanisms of combined drug sensitivity.
# Described herein is the primary MIPE qHTS used to cherrypick compounds. Validated compounds were then further tested for potential synergistic activiy.
# [1] Peat TJ, Gaikwad SM, Dubois W, Gyabaah-Kessie N, Zhang S, Gorjifard S, Phyo Z, Andres M, Hughitt VK, Simpson RM, Miller MA, Girvin AT, Taylor A, Williams D, D'Antonio N, Zhang Y, Rajagopalan A, Flietner E, Wilson K, Zhang X, Shinn P, Klumpp-Thomas C, McKnight C, Itkin Z, Chen L, Kazandijian D, Zhang J, Michalowski AM, Simmons JK, Keats J, Thomas CJ, Mock BA. Drug combinations identified by high-throughput screening promote cell cycle transition and upregulate Smad pathways in myeloma. Cancer Lett. 2023 Aug 1;568:216284. doi: 10.1016/j.canlet.2023.216284. Epub 2023 Jun 24. PMID: 37356470; PMCID: PMC10408729.
# SEQUENCE No. (e.g., 1, 2, 3, etc.); […] (e.g., Cells, Incubation, Reagent, etc.); VALUE and DESCRIPTION.
# 1; Cells; 5 uL; white, solid bottom 1536-well Greiner assay plate.
# 2; Compounds; 23 nL; Kalypsis pin tool (Wako USA) equipped with a 1536-well pin head to transfer to the assay plates.
# 3; Incubation; 48 hours; 37C incubation.
# 4; Reagent;5uL; CellTiter Glo (Promega).
# 5; Detector; 425V; Luminescence; Viewlux PerkinElmer.
# NOTES (numbers refer to Sequence numbers above)
# 1. The cell-based screening methods employed in this study were like those previously published. Briefly, the corresponding myeloma cell lines were screened in 1,536-well plates with 500 cells, 5-uL per well for inhibition of cell viability (assessed by measuring ATP levels with CellTiterGlo).
# 2. NCATS MIPE 4.0 library of approved and investigational drugs were added using the Kalypsis pin tool. Wells treated with DMSO only for 100% viability and media only wells for 0% viability were used as controls.
# 3. The assay plates were covered and incubated for 48 hours in a 37C, 5% CO2 incubator with controlled humidity.
# 4. After 48 hours, CellTilter-GloTM luminescent substrate mix (Promega) reagent was added to the assay plate and plates we incubated for 5 min at room temperature.
# 5. Signal was measured as median relative luminescence units on a ViewLux (PerkinElmer) multiplate reader.
# [1] Heske CM, Davis MI, Baumgart JT, Wilson K, Gormally MV, Chen L, Zhang X, Ceribelli M, Duveau DY, Guha R, Ferrer M, Arnaldez FI, Ji J, Tran HL, Zhang Y, Mendoza A, Helman LJ, Thomas CJ. Matrix Screen Identifies Synergistic Combination of PARP Inhibitors and Nicotinamide Phosphoribosyltransferase (NAMPT) Inhibitors in Ewing Sarcoma. Clin Cancer Res. 2017 Dec 1;23(23):7301-7311. doi: 10.1158/1078-0432.CCR-17-1121. Epub 2017 Sep 12. PMID: 28899971; PMCID: PMC6636827.
# Potency means the concentration at half of the fitted maximal effect.
Structure (SMILES),Potency,viability (% of DMSO)
Cn1cnc([N+](=O)[O-])c1Sc1ncnc2nc[nH]c12,inactive,
COc1ccc(-c2c(-c3ccc(O)cc3O)n[nH]c2C)cc1,,34.5% [at 92.2 µM] (active)
O=c1[nH]cnc2[nH]ncc12,inactive,
Cc1cc([C@@H](C)Nc2ccccc2C(=O)O)c2nc(N3CCOCC3)cc(=O)n2c1,,5.47% [at 92.2 µM] (active)
Cc1ccc(NC(=O)c2cccc(C(C)(C)C#N)c2)cc1Nc1ccc2ncn(C)c(=O)c2c1,187 nM (active),
Cn1cnc2c(F)c(Nc3ccc(Br)cc3Cl)c(C(=O)NOCCO)cc21,264 nM (active),
OC(CCN1CCCCC1)(c1ccccc1)C1CC2C=CC1C2 (stereo not given),inactive,
COCC(=O)NCC=Cc1ccc2ncnc(Nc3ccc(Oc4ccc(C)nc4)c(C)c3)c2c1,10500 nM (active),
Cc1n[nH]c(C)c1Cc1sc2c(c1C(=O)N1C[C@H](O)CO1)c(=O)n(C)c(=O)n2CC(C)C,20.9 nM (active),
CC[C@H](Nc1ncnc2nc[nH]c12)c1nc2cccc(F)c2c(=O)n1-c1ccccc1,inactive,
COc1c(Cl)cc2c([nH]c3cnccc32)c1NC(=O)c1cccnc1C,16600 nM (active),
COc1ccc(-c2ccc3c(N4CCOCC4)nc(N4C[C@@H](C)O[C@@H](C)C4)nc3n2)cc1CO,148 nM (active),
Oc1cccc(-c2nc(N3CCOCC3)c3oc4ncccc4c3n2)c1,,2.23% [at 92.2 µM] (active)
COc1cc(F)c(F)c(Nc2ccc(I)cc2F)c1NS(=O)(=O)C1(C[C@H](O)CO)CC1,16600 nM (active),
COc1nc(-c2ccc3c(c2)OCO3)n(-c2ccc(NC(=O)CSc3ccccc3)cc2)n1,inactive,
O=C(Nc1nc2ccccc2n1CCN1CCOCC1)c1cccc([N+](=O)[O-])c1,4690 nM (active),
Cc1c(CCOc2ccc(C(=O)O)cc2)c2cc(Cl)ccc2n1C(c1ccccc1)c1ccccc1,inactive,
Nc1ccc(S(=O)(=O)Nc2ccnn2-c2ccccc2)cc1,inactive,
CS(=O)(=O)c1cccc(CNc2nc(Nc3ccc4c(c3)CCC(=O)N4)ncc2C(F)(F)F)c1,2640 nM (active),
N[C@@H]1CONC1=O,inactive,

Structure (SMILES),Potency,viability (% of DMSO)
CN(C)c1ccc(Nc2nc(N)n(C(=O)c3c(F)cccc3F)n2)cc1,1660 nM (active),
NNCCc1ccccc1,inactive,
COc1cc2nccc(Oc3ccc(NC(=O)NC4CC4)c(Cl)c3)c2cc1C(N)=O,inactive,
O=C(NOC[C@H](O)CO)c1ccc(F)c(F)c1Nc1ccc(I)cc1F,46.9 nM (active),
O=C(O)CCc1ccc(NCc2cccc(Oc3ccccc3)c2)cc1,inactive,
O=C1CCCC2=C1C(c1[nH]ncc1Cl)N=C(Nc1nc3ccccc3o1)N2 (stereo not given),inactive,
CN1CCN(CCCN2c3ccccc3Sc3ccc(C(F)(F)F)cc32)CC1,,113% (active)
O=C1[C@H](Cc2ccc(O)cc2)N2C(=O)CCN(C(=O)NCc3ccccc3)[C@H]2CN1Cc1cccc2ccccc12,inactive,
Cc1cc(-c2ccc(CC(=O)Nc3ccc(-c4cccnc4)cc3)cc2)ccn1,16600 nM (active),
CO[C@@H]1[C@H](N(C)C(=O)c2ccccc2)C[C@H]2O[C@]1(C)n1c3ccccc3c3c4c(c5c6ccccc6n2c5c31)C(=O)NC4,469 nM (active),
Fc1ccc(Cl)cc1-c1nc(Nc2ccncc2)c2nccnc2n1,inactive,
Nc1ncnc2nc(-c3ccc(N4CCOCC4)nc3)cc(-c3cccc(Br)c3)c12,inactive,
CC[C@@H](C)[C@H](NC(=O)[C@H](CC1CCCCC1)NC(=O)c1ccno1)C(=O)N1CCC2(CCc3ccccc32)CC1,,124% (active)
CC(C)(N)C(=O)N[C@H](COCc1ccccc1)C(=O)N1CCC2(CC1)CN(S(C)(=O)=O)c1ccccc12,inactive,
O=C1CCc2cc(OCCCCc3nnnn3C3CCCCC3)ccc2N1,,113% (active)
OC[C@H](Cc1ccccc1)Nc1nc(Oc2ccc3c(c2)CCC3)nc2c1ncn2Cc1ccc(-c2ccccc2)cc1,inactive,
CCOc1cc(C=C2C(=O)N(c3ccccc3)N=C2C)cc(Cl)c1OCC(=O)OC,8330 nM (active),
CCc1cncnc1N1CCN(Cc2nc3ccc(C(F)(F)F)cc3[nH]2)CC1,inactive,
COc1ccc2c3n(c(=NC(=O)c4cccnc4)nc2c1OC)CCN3,inactive,
CCN(CC)CCCC(C)Nc1ccnc2cc(Cl)ccc12 (stereo not given),52.6 nM (active),
